According to PubChem BioAssay AID2685 (National Center for Advancing Translational Sciences (NCATS), 2010):
Hit rate of the full screen: of about 320,000 compounds, about 2,100 (0.66%) were called active. Roughly 53% stayed inconclusive and do not appear here. This is one part of a sample in which actives are shown more often than they occur. The call rests on the fitted dose curve; in most records, active means well fitted inhibition curve with a large enough effect in the signal ratio, with a control signal flat (not every such curve was filed as active); inconclusive means small, poorly fitted or top-dose-only effect, or effect the other way, or a change in a side signal; inactive means flat fitted curve, though single readings scatter; the % refers to the signal ratio.

Test: qHTS Assay for Lipid Storage Modulators in Drosophila S3 Cells;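 on cell number change: cells counted by Cell Tracker Red CMTPX staining in the red channel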; on lipid storage change, negative = inhibition: on the % scale 0 is the no-effect control and ±100 the full control effect
Details: BODIPY lipid droplet fluorescence, 18-24 h, cells fed with added oleic acid; cell number change: measured here: cell count max response; series mostly up to 46.1 µM
Outline: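 Drosophila S3 cells loaded with oleic acid (400 uM, as added) and compounds at several concentrations; lipid droplets imaged by 488-nm laser-scanning cytometry, 500–530 nm intensity and object ratio to cell channel. Percent activity normalized to 20 uM Triacsin C.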
Potency means the concentration at half of the fitted maximal effect.

SMILES | Potency | cell number change | lipid storage change, negative = inhibition
COc1ccccc1N=C1NC(=O)/C(=C/c2ccc(N(C)C)cc2)S1 | 10.3 µM (active) | -21.8% | –
Cc1onc(-c2ccccc2Cl)c1C(=O)N1CCC(C)CC1 | inactive | -10.5% | –
O=C(Nc1ccc(F)cc1)c1ccccc1 | inactive | – | –
O=C(CSC1=NCCS1)N1CCCCCC1 | 4.61 µM (active) | 0.498% | –
COc1cc(NS(=O)(=O)c2ccc(N/C=C\C(=O)c3ccc(F)cc3)cc2)nc(OC)n1 | inactive | 2.61% | –
O=S(=O)(NC1CCCC1)c1ccc(S(=O)(=O)NC2CCCC2)cc1 | inactive | 5.07% | –
CCCn1c(O)c(N=NC(=O)CNC(=O)c2cccnc2)c2ccccc21 | inactive | 6.42% | –
CC1=N/C(=C/c2ccco2)C(=O)O1 | inactive | -0.878% | –
CCc1cccc2c(C(=O)COC(=O)c3cccc(S(=O)(=O)N(C)C4CCCCC4)c3)c[nH]c12 | inactive | 6.53% | –
Cc1cc(NC(=O)c2ccc(S(=O)(=O)N3CCOCC3)cc2)nc2c1c(=O)oc1ccccc12 | inactive | -0.276% | –
Cc1ccccc1NC(=O)C(C)c1cccc(C(=O)c2ccccc2)c1 (stereo unspecified) | inactive | 28.9% | –
COc1ccc(C(C[N+](=O)[O-])n2nc(C)cc2C)cc1 (stereo unspecified) | 5.17 µM (active) | -16.7% | –
CCOC(=O)C1=C(COc2ccccc2)NC(=O)NC1c1cccc([N+](=O)[O-])c1 (stereo unspecified) | 9.2 µM (active) | 3.89% | –
O=c1[nH]c(/C=C/c2ccccc2F)nc2ccccc12 | inactive | – | –
O=C(NCCN1CCOCC1)c1sc2ccccc2c1Cl | inactive | -1.8% | –
Cc1ccccc1NC(=O)c1ccccn1 | inactive | – | –
CCOc1ccccc1CNC(=O)c1ccc(Sc2ccc(Cl)cc2)c(NC(C)=O)c1 | inactive | 7.67% | –
COc1ccc(S(=O)(=O)N2CCCC(C(=O)N3CCOCC3)C2)cc1C (stereo unspecified) | inactive | 17.1% | –
Cc1ccc(C(NC(=O)N2CC(C)OC(C)C2)C(Cl)Cl)cc1F (stereo unspecified) | inactive | -1.54% | –
CCNC(=S)N1CCc2cc(OC)c(OC)cc2C1COc1ccccc1OC (stereo unspecified) | 11.6 µM (active) | -25.8% | –
COc1cccc(NC(=O)CSc2nc3scc(C)c3c(=O)[nH]2)c1 | 0.58 µM (active) | 2.56% | –
CCNC(=S)NS(=O)(=O)c1ccc(CC)cc1 | inactive | -7.16% | –
C=CCSc1nc(=O)n2ccccc2n1 | inactive | – | –

SMILES | Potency | cell number change | lipid storage change, negative = inhibition
CCc1ccc(NC(=O)CCC(=O)Nc2nnc(C(F)(F)F)s2)cc1 | inactive | 24.4% | –
CCC(=O)Nc1ccc(NC(=O)CSc2nnc(-c3ccco3)n2C)cc1 | inactive | 8.55% | –
CCSc1nc(-c2ccccc2)c2cc(Cl)ccc2n1 | inactive | -8.68% | –
O=C(Nc1ccc(C(=O)Oc2ccccc2)c(O)c1)c1ccccc1 | inactive | -6.44% | –
CCOc1ccc(NC(=S)N2C3CCCC2CC(NC(=O)C2CC2)C3)cc1 (stereo unspecified) | inactive | 11.2% | –
O=C(NN1CCOCC1)c1cccc(Cl)c1 | inactive | 14.2% | –
Cn1cccc1C(=O)NC(=O)COC(=O)CC12CC3CC(CC(Br)(C3)C1)C2 | 7.31 µM (active) | 2.25% | –
COc1cc(/C=N/NS(=O)(=O)c2ccccc2)ccc1OS(=O)(=O)c1ccc(C)cc1 | inactive | 20.6% | –
CCOC(=O)C(C)(C)N(Cc1ccccc1C)S(=O)(=O)c1ccc(Cl)c([N+](=O)[O-])c1 | inactive | -1.56% | –
COc1ccc(Br)cc1C(=O)O | inactive | 9.36% | –
O=C(NNC(=O)c1cccc(S(=O)(=O)N2CCN(c3ccccc3)CC2)c1)c1ccc(Cl)cc1 | inactive | -1.16% | –
CCOCc1c(C(=O)Nc2ccc(OC)nc2)oc2ccccc12 | inactive | -13.5% | –
Nc1ccc(-n2nnnc2CN2CCOCC2)cc1 | inactive | 0.0095% | –
O=C(CN(C(=O)c1ccc(Cl)cc1)N1C(=O)C2C3C=CC(C3)C2C1=O)c1cccs1 (stereo unspecified) | – | -8.51% | 5.92% [at 9.22 µM] (inactive)
Cc1cccc(N(C)S(=O)(=O)c2c[nH]c3ccc([N+](=O)[O-])cc23)c1 | 2.59 µM (active) | -6.19% | –
COc1cccc(/C=C2/C(=O)NN(c3ccccc3)C2=O)c1 | inactive | 0.215% | –
CC(C)C(OC(=O)CCC(=O)Nc1nccs1)C(=O)NC1CCCCC1 (stereo unspecified) | inactive | 7.34% | –
O=S(=O)(O)c1cc(OS(=O)(=O)c2ccccc2)cc2ccccc12 | inactive | 6.99% | –
COc1ccccc1CN1CCSCC1 | 23.1 µM (active) | -20% | –
Clc1ccc2c(N/N=C/c3cccnc3)ccnc2c1 | inactive | – | –
CCc1cc(=O)oc2c3c(cc(OCC(=O)NCc4cccnc4)c12)OC(C)(C)CC3 | 7.31 µM (active) | 1.59% | –
Cc1cccc(N(CC(N)=O)C2SC(=O)NC2=O)c1 (stereo unspecified) | inactive | 8.77% | –
COc1cc(NC(=O)c2ccccc2Cl)ccc1NC(=O)c1cccs1 | inactive | 16.4% | –

SMILES | Potency | cell number change | lipid storage change, negative = inhibition
CCCCCC(=O)Nc1cc(S(=O)(=O)N2CCCCC2)ccc1N1CCOCC1 | inactive | -1.56% | –
O=C(CCCSc1ccc(Cl)cc1)Nc1cc(S(=O)(=O)N2CCOCC2)ccc1O | inactive | -18.8% | –
CSc1nc(-c2ccc(C)cc2)nc(C(Cl)Cl)n1 | inactive | 10.6% | –
COC(=O)CN1C(=O)NC2(CCCc3ccccc32)C1=O (stereo unspecified) | inactive | 1.11% | –
O=C(CN1C(=O)/C(=C/c2ccccc2F)SC1=S)NC1C=CS(=O)(=O)C1 (stereo unspecified) | 16.4 µM (active) | -4.2% | –
O=C(c1cccc([N+](=O)[O-])c1)N(c1ccccn1)c1ccccn1 | inactive | 2.68% | –
Cc1ccc(S(=O)(=O)NCCCC(=O)N2CCC(C)CC2)cc1 | 16.4 µM (active) | -15.3% | –
CCCCOc1ccc(NS(=O)(=O)c2ccc(-n3cnnn3)cc2)cc1 | inactive | -4.72% | –
CCCC(C(=O)NCCC(C)C)N(Cc1ccccc1)C(=O)c1snc(C(N)=O)c1N (stereo unspecified) | 3.66 µM (active) | -3.86% | –
CSc1nc(SCC(=O)O)c2c3c(sc2n1)COC(C)(C)C3 | inactive | 9.24% | –
C[C@H](NC(=O)c1nc[nH]c1C(=O)N(C)Cc1ccccc1)C(=O)OC(C)(C)C | 0.651 µM (active) | 20.3% | –
CNc1oc(-c2ccc(F)cc2)nc1S(=O)(=O)c1ccccc1 | inactive | 11.1% | –
CN(C(=O)CSc1nnc(-c2ccc(C(C)(C)C)cc2)n1C)C1CCS(=O)(=O)C1 (stereo unspecified) | 10.3 µM (active) | 3.86% | –
Cc1ccc(Cn2nc(C)c(NC(=O)CCCn3nc([N+](=O)[O-])c(Cl)c3C)c2C)cc1 | 8.2 µM (active) | -28.1% | –
CCC1CN(C(=O)N2CCC(C(=O)NCc3cc(OC)c(OC)c(OC)c3)CC2)c2ccccc2O1 (stereo unspecified) | inactive | -18% | –
O=C(C1=C(O)C(=O)N(CC2CCCO2)C1c1cccc(Cl)c1)c1ccco1 (stereo unspecified) | 0.82 µM (active) | -5.86% | –
NC(=O)c1nsc(C(=O)N(CC(=O)NC2CCCCC2)c2ccc(Cl)cc2)c1N | 14.6 µM (active) | -2.56% | –
O=C(NC(Cc1ccccc1)C(=O)O)/C(=C/c1ccco1)NC(=O)c1cccc([N+](=O)[O-])c1 (stereo unspecified) | inactive | -0.0963% | –
O=C(OCC(=O)N1CCCC1=O)c1nc(Cl)c(Cl)c(Cl)c1Cl | 7.08 µM (active) | -29% | –
Cc1ccc(Nc2cc(C)nc(-c3ccccc3)n2)cc1 | inactive | – | –
CCOc1ccc(S(=O)(=O)N2CCC(C(=O)NCC3CCCO3)CC2)cc1Cl (stereo unspecified) | inactive | 20.5% | –
CN(CC(=O)Nc1ccc(N2CCOCC2)cc1)CC(=O)Nc1ccc(N2CCOCC2)cc1 | inactive | -8.37% | –
O=C(O)CCC(=O)OCC1CCCO1 (stereo unspecified) | 23.1 µM (active) | -20.4% | –

SMILES | Potency | cell number change | lipid storage change, negative = inhibition
C[C@H](NC(=O)CCn1nnc2ccccc2c1=O)C(=O)O | inactive | -17.6% | –
O=C(CCC(=O)N(CC(=O)NC1CCCCC1)Cc1cccs1)Nc1nccs1 | inactive | -2.3% | –
CCCCN(C(=O)c1cccc(S(=O)(=O)N2CC(C)OC(C)C2)c1)c1c(N)n(CCCC)c(=O)[nH]c1=O (stereo unspecified) | inactive | 6.37% | –
COc1ccccc1NC(=O)CCCNC(=O)Cn1cnc2sc(C)c(C)c2c1=O | inactive | 9.46% | –
Cc1cc(-c2ccc(C)c(S(=O)(=O)N3CC(=O)Nc4ccccc43)c2)on1 | 1.03 µM (active) | 3.36% | –
Cc1cc(C)cc(-n2ccn(CC(=O)NCCc3ccccc3)c(=O)c2=O)c1 | inactive | -3.95% | –
O=C(CN1C(=O)c2ccccc2S1(=O)=O)Nc1ccccc1C(=O)NCc1ccco1 | inactive | -1.22% | –
O=C(NCCc1ccccc1)C1CCCN(C(=O)Nc2ccc(F)cc2)C1 (stereo unspecified) | inactive | 16.8% | –
CCOc1ccccc1NC(=O)CSc1n[nH]c(N)n1 | inactive | 13.9% | –
CC(C)(C)C(=O)CC1(O)C(=O)N(Cc2ccc(Cl)cc2)c2ccccc21 (stereo unspecified) | inactive | 7.61% | –
S=C(NC1CC1)N1CCCc2ccccc21 | inactive | – | –
Cc1[nH]nc(SCC(=O)N2CCCC2)c1[N+](=O)[O-] | inactive | -4.82% | –
c1ccc(-n2nnnc2CN2CCOCC2)cc1 | inactive | -7% | –
CCCCN(C)CCn1c(=S)[nH]c2cc(OCC)c(OCC)cc2c1=O | inactive | 5.41% | –
CC(C)c1ccc(C(O)P(=O)(OCc2ccccc2)c2ccc(N(C)C)cc2)cc1 (stereo unspecified) | inactive | 1.68% | –
Cc1ccnc(NC(=O)c2ccc(Cl)s2)c1 | inactive | – | –
CC1CCCCN1S(=O)(=O)c1ccc2c(c1)CCN2C(=O)C1CCC1 (stereo unspecified) | inactive | 0.0968% | –
CCCN1CCc2c(sc(NC(=O)c3ccc(S(=O)(=O)N(C)c4ccccc4)cc3)c2C(N)=O)C1 | 13 µM (active) | -20.7% | –
CCn1c2ccccc2c2cc(N=C3SC(CC(=O)Nc4ccccc4OC)C(=O)N3C)ccc21 (stereo unspecified) | inactive | – | –
Oc1ccccc1Oc1ncc(Br)c(Cl)n1 | inactive | 10.9% | –
COc1nc(NCCN2CCOCC2)nc(Nc2ccccc2)n1 | inactive | -13.7% | –
